Hits are enriched below; roughly 1.5% of the tested compounds scored in any of these assays.
CCHF vOTU inh – CCHFV vOTU protease inhibition; Pep-AMC fluorescence; inhibition, % at 11.5 µM; actives 0.55% (n = 370,000); in the data active means inhibition above about 30%; further: 0% = vehicle wells with enzyme and 100% = no enzyme wells
PrPC surface inh – cell surface PrPC inhibition, primary TR-FRET screen | P04156 | AID 720596 | TR-FRET read-out | inhibition, % at 13.8 µM | actives 0.43% (n = 370,000); in the data active means inhibition above about 24%; further: 0% = median of the test wells and 100% = reference compound wells
BH1578 lux ind – induces V. cholerae light production without autoinducers | activation, % at 18.7 µM | AID 588436 | actives 0.16% (n = 350,000) | V. cholerae BH1578 lux reporter, luminescence, 6 h; in the data active means activation mostly above about 9.7%, no sharp cut-off
VHR inh abs – inhibitors of human VHR1 phosphatase (DUSP3) | inhibition, % at 13.3 µM | actives 0.52% (n = 290,000) | recombinant VHR phosphatase, pNPP absorbance | AID 1654; in the data active means inhibition above about 50%
Target sequence (P51452 whole entry, looked up): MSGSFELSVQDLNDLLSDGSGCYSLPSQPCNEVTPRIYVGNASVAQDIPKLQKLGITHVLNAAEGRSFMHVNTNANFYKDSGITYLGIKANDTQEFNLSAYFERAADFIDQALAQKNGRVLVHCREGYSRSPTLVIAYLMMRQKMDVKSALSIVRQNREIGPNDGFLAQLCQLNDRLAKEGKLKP
TcdB inh – TcdB glycohydrolase inhibition; actives 0.24% (n = 350,000); TcdB glycohydrolase enzymatic assay, plate reader; P18177; inhibition, % at 9.99 µM; in the data active means inhibition above about 10%
SSB-PriA inh – inhibitors of Klebsiella pneumoniae PriA binding to SSB C-terminal tail | AlphaScreen SSBct-PriA binding, biotinylated peptide | inhibition, % at 33 µM | actives 0.6% (n = 430,000); in the data active means inhibition mostly above about 37%, no sharp cut-off; inactive means mostly below about 20%;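 further: plate controls were negative control peptide for no effect and reference peptide for full effect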
The depositor's hits bear a star.

What do the screens show for `Cn1c(SCC(=O)Nc2ccccc2F)nnc1-c1cccs1`?
CCHF vOTU inh: 16.2; PrPC surface inh: 1.0; BH1578 lux ind: 0.0; VHR inh abs: 54.4*; TcdB inh: 0.2; SSB-PriA inh: -16.0

What do the screens show for `O=C(CSc1cccc2cccnc12)N1CCCC1`?
CCHF vOTU inh: -24.4; PrPC surface inh: -5.8; BH1578 lux ind: inactive; VHR inh abs: -5.1; SSB-PriA inh: 79.0*

What do the screens show for `O=C1Cc2cc(S(=O)(=O)NCc3ccccc3Cl)cc3c2N1CCC3`?
CCHF vOTU inh: -0.5; PrPC surface inh: 9.2; BH1578 lux ind: -3.1; VHR inh abs: -9.0; TcdB inh: 11.3*; SSB-PriA inh: 4.8

Results for O=C(CSc1cccc2cccnc12)N1CCc2ccccc2C1 ?
SSB-PriA inh: 91.3*

What do the screens show for `CC(O)C1C=CC=CC(=O)OC2CC3OC4C5OC5(C)CCC4(COC(=O)C4OC4(C)C(O)CO1)C2(C)C31CO1` (stereo not drawn)?
CCHF vOTU inh: -3.4; PrPC surface inh: 90.2*; BH1578 lux ind: -1.9; TcdB inh: 2.7

What do the screens show for `CCOc1ccccc1N1CCN(C(=O)C2c3ccccc3Oc3ccccc32)CC1`?
CCHF vOTU inh: 3.0; PrPC surface inh: 0.1; BH1578 lux ind: inactive; VHR inh abs: 50.3*; SSB-PriA inh: 7.3

What do the screens show for `CCNc1cc(NCCNC(=O)c2cccs2)nc(C)n1`?
SSB-PriA inh: -5.0

What do the screens show for `CCOc1ccc(Cl)cc1-c1cc(C(=O)Nc2ccc(OC)cc2OC)[nH]n1`?
CCHF vOTU inh: -7.6; PrPC surface inh: 13.0; BH1578 lux ind: inactive; TcdB inh: 1.4

Results for Cc1cc(CNC(=O)N2CCNC2=O)c(C)o1 ?
SSB-PriA inh: 7.0

Results for COC(=O)Cc1ccc(NC(=S)N2CCN(c3cccc(O)c3)CC2)cc1 ?
CCHF vOTU inh: -7.1; PrPC surface inh: 7.0; BH1578 lux ind: -0.3; VHR inh abs: 55.4*; SSB-PriA inh: -3.1

What do the screens show for `COc1cc2nc(N(CCCN(C)C)C(=O)c3ccc(S(=O)(=O)N4CCc5ccccc5C4)cc3)sc2cc1OC`?
CCHF vOTU inh: 2.8; PrPC surface inh: -9.1; BH1578 lux ind: inactive; TcdB inh: 1.7; SSB-PriA inh: 18.1

Results for Nc1c(Cl)ncnc1NN=Cc1ccc2ccccc2n1 ?
SSB-PriA inh: 54.4*

Results for C[C@H]1O[C@H]1P(=O)(O)O ?
CCHF vOTU inh: -7.1; PrPC surface inh: 1.4; BH1578 lux ind: 29.2*; VHR inh abs: 0.9; TcdB inh: 0.1; SSB-PriA inh: -27.4

What do the screens show for `COc1cc(OC)c(C2Nc3cccc4cccc(c34)N2)c(OC)c1`?
CCHF vOTU inh: -1.4; PrPC surface inh: -8.8; BH1578 lux ind: 0.3; VHR inh abs: 53.0*; TcdB inh: 0.0; SSB-PriA inh: 3.9

How did Oc1ccc(/C=N/N2CCN(Cc3ccccc3)CC2)cc1 do in these assays?
CCHF vOTU inh: 0.0; PrPC surface inh: -6.0; BH1578 lux ind: -0.3; VHR inh abs: 20.0; TcdB inh: 17.6*

What do the screens show for `CN(CCCCCCN(C)Cc1ccccc1O)Cc1ccccc1O`?
CCHF vOTU inh: 2.3; PrPC surface inh: -4.4; BH1578 lux ind: -0.8; VHR inh abs: 51.5*; TcdB inh: 0.1; SSB-PriA inh: -6.6

What do the screens show for `CCc1cc2cc(C)cc(C)c2nc1SCC(=O)N1CCN(C(=O)c2ccco2)CC1`?
CCHF vOTU inh: 2.3; PrPC surface inh: 0.2; BH1578 lux ind: 0.0; VHR inh abs: -18.1; SSB-PriA inh: -5.7

How did Cc1sc(NC(=O)c2ccc(S(=O)(=O)N(C)C3CCCCC3)cc2)c(C#N)c1C do in these assays?
SSB-PriA inh: -9.0

How did COc1ccc(Nc2ccc(S(=O)(=O)N3CCCCCC3)cc2[N+](=O)[O-])cc1 do in these assays?
CCHF vOTU inh: -3.4; PrPC surface inh: -4.7; BH1578 lux ind: -0.4; VHR inh abs: 7.6; SSB-PriA inh: 45.9*

How did O=C(COc1ccccc1)NCCSc1ncc(-c2ccc(F)cc2)[nH]1 do in these assays?
SSB-PriA inh: 4.0

Results for CCOc1ccccc1Nc1nc(Nc2ccc(C)c(C)c2)nc(N2CCOCC2)n1 ?
SSB-PriA inh: 0.0

How did CSc1ccc(C=NNC(=O)c2ccc(O)cc2)cc1 do in these assays?
SSB-PriA inh: -5.2

Results for CCC(=O)Nc1cc(C)nn1-c1nc(C)c(CC)c(=O)[nH]1 ?
SSB-PriA inh: 33.0

What do the screens show for `O=[N+]([O-])c1ccc(N2CCN(C(=S)Nc3ccc(F)cc3)CC2)cc1`?
CCHF vOTU inh: -3.1; PrPC surface inh: -10.4; BH1578 lux ind: inactive; VHR inh abs: 19.9; TcdB inh: -0.9; SSB-PriA inh: 8.1

Results for CC(C)(C)c1ccc(OCC(=O)Nc2ccncc2)c(Br)c1 ?
CCHF vOTU inh: 6.3; PrPC surface inh: 2.0; BH1578 lux ind: -0.2; VHR inh abs: 10.8; TcdB inh: 1.0; SSB-PriA inh: -6.6

What do the screens show for `Cc1cnnn1-c1ccc(C(=O)Nc2ncc(Cc3ccccc3)s2)cc1`?
SSB-PriA inh: -14.0

Results for O=C(Cc1noc2ccccc12)Nc1ccccc1-c1ccc(=O)[nH]n1 ?
SSB-PriA inh: -9.0

Assay outcomes (PubChem BioAssay)
